Source: PubChem BioAssay
Sampled rows, rich in hits. Any-hit rate of the full collection: about 4.6%.
FAS-TE inh: FAS thioesterase (human) inhibition. 360,000 compounds, 0.67% hits. AID 602261. inhibition, % at 15 µM. P49327. recombinant FAS-TE, OMFH fluorogenic substrate, fluorescence endpoint;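 active = compounds whose normalised, plate-corrected inhibition of enzyme fluorescence in the single-dose primary screen is 50% or more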;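 also: 0% = DMSO with enzyme and 100% = substrate without enzyme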
NR3A LBD binder: modulators (binders) of human NR3A ligand-binding domain; Tm shift relative to glycine control, % at 25 µM; 340,000 compounds, 2.5% hits; NR3A LBD differential scanning fluorimetry, Tm shift; 0% = protein alone, 100% = glycine-bound protein;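 active = melting temperature shift of at least 10% of the positive control shift, at one fixed dose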
ADAM17 inh: inhibits human ADAM17. 370,000 compounds, 0.83% hits. inhibition, % at 6.95 µM. P78536. recombinant ADAM17, EDANS/DABCYL FRET peptide cleavage. AID 720648;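 active = inhibition above the mean of compounds lying between control limits plus 3 SD, set per campaign, cut at about 8.5% in these data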;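 also: 0% = DMSO-only wells as the low control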
ADAM10 inh: inhibitors of human ADAM10. recombinant ADAM10, EDANS/DABCYL FRET peptide cleavage, 3 h. O14672. AID 720582. inhibition, % at 7 µM. 370,000 compounds, 0.62% hits;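 active = inhibition above a per-campaign cutoff equal to the mean of compounds falling between control-based bounds plus 3 SD, cut at about 20% in these data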;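 also: 0% = DMSO wells while the 100% control is not disclosed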
KLK7 zymogen act: activates the human kallikrein-7 zymogen; P49862; purified proKLK7, EDANS-DABCYL substrate fluorescence; 100% is mature enzyme control, 0% vehicle; activation, % at 7 µM; 370,000 compounds, 0.9% hits; AID 652039;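 active = activation above the mean of all tested compounds plus 3 SD, computed per campaign excluding outliers beyond control limits, cut at about 13% in these data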
Target sequence (P49862 whole entry, looked up): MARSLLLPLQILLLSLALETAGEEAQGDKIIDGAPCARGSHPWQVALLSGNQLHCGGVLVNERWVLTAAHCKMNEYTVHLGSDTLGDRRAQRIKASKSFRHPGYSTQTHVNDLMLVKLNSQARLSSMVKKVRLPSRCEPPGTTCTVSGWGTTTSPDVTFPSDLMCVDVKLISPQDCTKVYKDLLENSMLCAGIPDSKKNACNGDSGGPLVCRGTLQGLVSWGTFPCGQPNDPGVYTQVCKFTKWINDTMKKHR
Numbers without * were called inactive.

C/C(=N\NC(=O)CCC(=O)O)c1c(-c2ccccc2)c2cc(Br)ccc2[nH]c1=O was read as FAS-TE inh -7.0, NR3A LBD binder -0.9, ADAM17 inh -5.9, ADAM10 inh -2.2 and KLK7 zymogen act 1.5.
Screening COc1cc(/C=C2/C(=N)N3C=CSC3=NC2=O)ccc1OCCCOc1ccccc1C returned FAS-TE inh -3.2, NR3A LBD binder 17.8*, ADAM17 inh -44.5, ADAM10 inh -139.7 and KLK7 zymogen act 5.0.
For CC(C)C[C@H](NC(=O)c1nc[nH]c1C(=O)N[C@@H](CCCCNC(=O)OC(C)(C)C)C(=O)OC(C)(C)C)C(=O)OC(C)(C)C the results were FAS-TE inh 9.2, NR3A LBD binder -2.7, ADAM17 inh 0.2, ADAM10 inh 12.4 and KLK7 zymogen act 0.3.
`COCCCNC(=O)C1CCN(S(=O)(=O)c2ccc3[nH]c(=O)oc3c2)CC1` gave ADAM17 inh -1.7, ADAM10 inh 7.8 and KLK7 zymogen act -0.1.
`CCC(CO)Nc1cccc2c1S(=O)(=O)N(Cc1cn(Cc3cccc(C(F)(F)F)c3)nn1)Cc1ccccc1O2` (centres undefined) gave ADAM17 inh -6.2, ADAM10 inh -30.9 and KLK7 zymogen act 0.1.
`CCOc1ccc(-c2nnc3ccc(SCC(=O)Nc4nc5ccc(C)cc5s4)nn23)cc1` gave FAS-TE inh 15.2, NR3A LBD binder 21.5*, ADAM17 inh -1.6, ADAM10 inh -2.5 and KLK7 zymogen act -17.2.
For C[C@@H]1CCN(C2CC2)S(=O)(=O)c2ccc(N3CCC[C@H]3CO)cc2O1 the results were ADAM17 inh -42.1, ADAM10 inh -10.0 and KLK7 zymogen act -0.2.
CCOC(=O)C1CCCCN1C(=O)[C@@H]1CC=C[C@@H]2CCN(c3ccccc3)C(=O)[C@@H]21 (some centres undefined) was read as ADAM17 inh -4.1 and ADAM10 inh -4.2.
COc1ccc(NC(=O)NCCc2cccc(Cl)c2)cc1OC was read as FAS-TE inh -4.4, NR3A LBD binder 16.1*, ADAM17 inh 1.4, ADAM10 inh 0.5 and KLK7 zymogen act 0.3.
Screening CCOC(=O)[C@@]12CCC3=C1N(CCC3)C(=O)[C@H](CC(=O)NCc1ccc(C)o1)C2 returned ADAM17 inh -2.9, ADAM10 inh 2.5 and KLK7 zymogen act -0.5.
For Cc1cc2c(c(=O)o1)[C@@]1(C(=O)N(c3ccccc3)c3ccccc31)C1=C(CCCC1=O)O2 the results were ADAM17 inh -3.1, ADAM10 inh -3.1 and KLK7 zymogen act -0.2.
Screening CCCCCCCOC(=O)C1=C(C)Nc2ncnn2C1c1cccs1 (centres undefined) returned FAS-TE inh 0.8, NR3A LBD binder 0.3, ADAM17 inh 0.4, ADAM10 inh 0.7 and KLK7 zymogen act -0.6.
`Cc1cccc(Cn2cc(COC(=O)N3CCCC3)nn2)c1` gave ADAM17 inh -2.6, ADAM10 inh -8.0 and KLK7 zymogen act -0.7.
Screening Cn1c(=O)[nH]c2c(Br)nccc21 returned ADAM17 inh 0.8, ADAM10 inh 0.7 and KLK7 zymogen act 0.4.
For O=C(c1ccccc1)c1nn(-c2ccc(Cl)cc2)c(=O)cc1C(F)(F)F the results were FAS-TE inh 23.3, NR3A LBD binder -0.9, ADAM17 inh -1.8, ADAM10 inh 0.8 and KLK7 zymogen act 1.6.
`CC(C)c1ccc(NC(=O)COC(=O)CSc2nnc(N)s2)cc1` gave FAS-TE inh -7.1, NR3A LBD binder 13.0*, ADAM17 inh -2.5, ADAM10 inh -1.1 and KLK7 zymogen act -0.3.
`Cc1cc(C)cc(N(CC(=O)Nc2ccc(-c3nc4ccc(C)cc4s3)cc2)S(C)(=O)=O)c1` gave FAS-TE inh 18.1, NR3A LBD binder 25.9*, ADAM17 inh -51.2, ADAM10 inh -189.2 and KLK7 zymogen act 0.1.
`O=C(c1ccccc1C(F)(F)F)N1CCC(Oc2cccnc2)CC1` gave ADAM17 inh -1.1, ADAM10 inh 5.1 and KLK7 zymogen act 0.5.
For C[C@@H]1C[C@H]2[C@@H](C)C(=O)N3[C@H](c4ccccc4)[C@H](C)C[C@H]3[C@@H](C)C(=O)N2[C@@H]1c1ccccc1 the results were ADAM17 inh -2.1, ADAM10 inh 4.1 and KLK7 zymogen act 0.9.
For COc1ccc2oc(=O)c(C(=O)Oc3ccc(NC(C)=O)cc3)cc2c1 the results were FAS-TE inh -7.4, NR3A LBD binder 1.4, ADAM17 inh -102.5, ADAM10 inh -306.6 and KLK7 zymogen act 214.9*.
`Cc1cc2c(cc1C)CSC(c1ccc3ccccc3c1O)SC2` gave FAS-TE inh 3.1, NR3A LBD binder 14.7*, ADAM17 inh -6.2, ADAM10 inh -7.1 and KLK7 zymogen act -4.7.
Screening COc1ccccc1OC(C)C(=O)O (centres undefined) returned FAS-TE inh -7.8, NR3A LBD binder 12.7*, ADAM17 inh -4.5, ADAM10 inh 1.6 and KLK7 zymogen act -0.8.
Screening O=C(CN1C(=O)CCSc2ccccc21)Nc1ccc(F)cc1F returned ADAM17 inh 0.7, ADAM10 inh -2.5 and KLK7 zymogen act 0.3.
`CN(C)CCNC(=O)C(=O)c1c(-c2ccccc2)cc2ccccn12` gave FAS-TE inh -4.6, NR3A LBD binder 242.5*, ADAM17 inh -4.0, ADAM10 inh -3.8 and KLK7 zymogen act 0.7.
Screening COc1ccc2[nH]c(C)c(CCNC(=S)Nc3ccc(F)cc3)c2c1 returned FAS-TE inh 3.4, NR3A LBD binder 11.8*, ADAM17 inh 2.5, ADAM10 inh 8.2 and KLK7 zymogen act 0.2.
For COc1c2ccoc2c(OC[C@@H](O)C(C)(C)O)c2oc(=O)ccc12 the results were FAS-TE inh -11.5, NR3A LBD binder 2.3, ADAM17 inh -5.8, ADAM10 inh -28.5 and KLK7 zymogen act -0.3.
For CCCc1c(C(=O)N/N=C/c2cccs2)nnn1-c1nonc1N the results were FAS-TE inh 2.0, NR3A LBD binder 17.2*, ADAM17 inh 2.3, ADAM10 inh -16.3 and KLK7 zymogen act -0.1.
For CCCCCCc1ccc(-c2ncc(N)cn2)cc1 the results were FAS-TE inh 29.0, NR3A LBD binder 10.7*, ADAM17 inh 3.7, ADAM10 inh -2.6 and KLK7 zymogen act -0.1.
`O=C(Nc1ccccc1)c1ccc(-c2ccc(Br)cc2)o1` gave FAS-TE inh 35.8, NR3A LBD binder 18.8*, ADAM17 inh 6.2, ADAM10 inh 15.6 and KLK7 zymogen act 0.3.
O=C(O)c1ccc(-c2noc(-c3ccccc3Cl)n2)cc1 was read as FAS-TE inh -17.6, NR3A LBD binder 0.6, ADAM17 inh 0.5, ADAM10 inh -1.4 and KLK7 zymogen act 0.5.
Screening COc1cccc(/C=C2\CC3(OC(=O)c4ccco4)CCCN2C3)c1 (centres undefined) returned ADAM17 inh 0.3, ADAM10 inh 2.2 and KLK7 zymogen act -0.8.
